According to PubChem BioAssay (Tox21):
Inconclusive results are not listed. Unmarked numbers belong to inactive results. Calls of active or inactive are those of the source. Calls come from the whole dose curve; as a rule, active = well fitted inhibition curve with a large enough effect in the repeat runs; inconclusive = weak or mixed curves; inactive = no such curve, though single readings can be large or run the other way.

Each compound was assayed against Cytochrome P450 2C19 (Homo sapiens) (UniProt P33261) (assay: Cytochrome P450 Family 2 Subfamily C Member 19 (CYP2C19) small molecule antagonists: luciferase reporter qHTS assay (AID 1671197; note: nearly all actives have a fitted effect of over 65% in size)). Settings: P450-Glo CYP2C19 enzyme, luciferin luminescence, 1 h; series mostly up to 115 µM; activity change, negative = inhibition: at the top concentration.
Text: National Center for Advancing Translational Sciences [NCATS]
U.S. Environmental Protection Agency [EPA]
National Institutes of Environmental Health Sciences [NIEHS]
National Toxicology Program [NTP]
U.S. Food and Drug Administration [FDA]
Cytochrome P450 (CYP) enzymes are membrane-bound hemeproteins that play a key role in metabolism of drugs and xenobiotics. Evaluation of the effect of chemicals on CYP isozymes is useful to minimize the adverse drug reactions and toxicities in drug development process. Tox21 chemicals were tested for their effect on CYP enzyme activities by using P450-Glo (TM) screening systems (Promega Corporation, Madison, WI). These systems provide a luminescent method containing proluciferin substrates and are converted to luciferin products by CYP isozymes. The luciferin products formed are detected with a luciferin detection reagent, and the amount of light produced is proportional to CYP activity. P450-Glo (TM) CYP2C19 screening system (Catalog. No. V9880) was used to detect the compounds that interfere in CYP2C19 activity. The positive control compound used for CYP2C19 assay is ketoconazole (Sigma-Aldrich, St. Louis, MO).
Tox21 Assay Protocol Summary:
Two ul of enzyme-substrate mix was dispensed into medium binding white/solid 1536-well plates (Greiner Bio-One North America Inc., Monroe, NC) using a BioRaptr Flying Reagent Dispenser (FRD, Beckman Coulter, Brea, CA). Compounds dissolved in DMSO and positive control (ketoconazole) were transferred to the assay plates at 23 nl using a Pintool station (Wako, San Diego, CA). The assay plates were incubated at room temperature for 10 min. Then 2 ul of NADPH regeneration solution was added to each well of the assay plates using an FRD and incubated at 37C for 1 h. The reaction was stopped by adding 4 ul of detection reagent using an FRD and after 20 min incubation at room temperature the luminescence signal was measured using a ViewLux plate reader (Perkin Elmer, Shelton, CT). Data were expressed as relative luminescence units.
% is set by controls: 0 for no effect and ±100 for the full control effect; potency is the fitted concentration of half-maximal effect.

Chain of Cytochrome P450 2C19 (Homo sapiens) (P33261 whole entry, looked up): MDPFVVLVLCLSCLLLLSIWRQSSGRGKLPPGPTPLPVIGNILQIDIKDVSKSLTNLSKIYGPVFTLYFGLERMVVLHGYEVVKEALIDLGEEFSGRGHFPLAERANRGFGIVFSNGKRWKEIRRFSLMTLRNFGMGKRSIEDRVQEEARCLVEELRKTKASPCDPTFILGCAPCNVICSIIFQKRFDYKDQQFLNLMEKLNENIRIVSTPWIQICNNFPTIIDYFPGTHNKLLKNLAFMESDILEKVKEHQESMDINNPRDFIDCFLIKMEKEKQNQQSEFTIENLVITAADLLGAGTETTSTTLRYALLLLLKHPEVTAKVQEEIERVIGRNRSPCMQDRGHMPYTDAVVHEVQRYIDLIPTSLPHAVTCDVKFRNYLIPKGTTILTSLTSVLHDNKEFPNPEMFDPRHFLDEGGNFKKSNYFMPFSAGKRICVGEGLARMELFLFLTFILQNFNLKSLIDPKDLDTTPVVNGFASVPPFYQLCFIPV

Row | Structure (SMILES) | Potency | activity change, negative = inhibition
1 | CCCOC(=O)c1ccc(N)cc1 | 24.5 µM (active) | –
2 | CC1CN(c2cc3c(cc2F)c(=O)c(C(=O)O)cn3-c2ccc(F)cc2F)CCN1 (stereo not given) | – | 31.4% [at 10.5 µM]
3 | O=[N+]([O-])c1cccc(S(=O)(=O)NCCNS(=O)(=O)c2cccc([N+](=O)[O-])c2)c1 | 3.09 µM (active) | –
4 | CCN(Cc1cccc(S(=O)(=O)O)c1)c1ccc(C(=C2C=CC(=[N+](CC)Cc3cccc(S(=O)(=O)[O-])c3)C=C2)c2ccccc2)cc1 | 62.8 µM (active) | –
5 | O=C(CCC1CCN(Cc2ccccc2)CC1)c1ccc2c(c1)NCCCC2 | – | -11.7% [at 52.9 µM]
6 | CCCCCCOC(=O)CCCCCCCC(=O)OCCCCCC | – | 13.3%
7 | CC(C)OCC1CO1 (stereo not given) | – | -2.61%
8 | Cc1ccc(S)cc1 | 39.9 µM (active) | –
9 | O=S1OCCO1 | – | 5.8%
10 | CC1=NN(c2ccc(C(=O)O)cc2)C(=O)C1 | 20 µM (active) | –
11 | O=C(Nc1ccc([N+](=O)[O-])cc1)Nc1ccc([N+](=O)[O-])cc1 | – | -7.96% [at 52.9 µM]
12 | O=C(N[C@@H](c1ccccc1)[C@@H]1CCCCN1)c1cccc(C(F)(F)F)c1Cl | 17.8 µM (active) | –
13 | CCn1cc(C(=O)O)c(=O)c2cc(F)c(N3CCNCC3)nc21 | – | 2.53% [at 52.9 µM]
14 | Cc1ccnc2ccccc12 | – | -27.8%
15 | C=CCNc1nc(NCC=C)nc(N2CCN(C(c3ccc(F)cc3)c3ccc(F)cc3)CC2)n1 | – | 10.7% [at 52.9 µM]
16 | [O]=[Bi] | – | -17.2% [at 10.5 µM]
17 | CO/N=C1\CN(c2nc3c(cc2F)c(=O)c(C(=O)O)cn3C2CC2)CC1CN (stereo not given) | – | 50% [at 52.9 µM]
18 | COC(=O)c1cc(Cl)ccc1NS(=O)(=O)C(F)(F)F | – | 13.5% [at 52.9 µM]
19 | C1COCO1 | – | -20.5%
20 | NC(=O)N(O)[C@@H]1COc2cc(OCc3ccccc3)ccc21 | 5.03 µM (active) | –

Row | Structure (SMILES) | Potency | activity change, negative = inhibition
21 | CC(C)C(OC(=O)c1ccccc1)C(C)(C)COC(=O)c1ccccc1 (stereo not given) | 6.33 µM (active) | –
22 | CCCCC/C(=C\c1ccccc1)CO | 1.76 µM (active) | –
23 | C[Si]1(C)O[Si](C)(C)O[Si](C)(C)O1 | – | 0.688%
24 | C=CC(C)(C)CC(=O)OC | 35.7 µM (active) | –
25 | CCCCCCCCSCCO | 20 µM (active) | –
26 | O=C(O)c1ccccc1NCCc1ccccc1 | – | 5.43% [at 52.9 µM]
27 | CN1Cc2cc(C(=O)N3CCC(C4CCNCC4)CC3)ccc2N[C@@H](CC(=O)O)C1=O | – | 24.2% [at 52.9 µM]
28 | O=C(C(=O)c1ccccc1)c1ccccc1 | 8.9 µM (active) | –
29 | CC(C)CCCCCOC(=O)CCCCC(=O)OCCCCCC(C)C | – | -17.6%
30 | Nc1nccs1 | – | 5.04%
31 | CCCOc1ccc(S(=O)(=O)N2CCN(CC)CC2)cc1-c1nc2c(CC)n(Cc3ccccn3)nc2c(=O)[nH]1 | 71 µM (active) | –
32 | CCc1c2c(nc3ccc(OC(=O)N4CCC(N5CCCCC5)CC4)cc13)-c1cc3c(c(=O)n1C2)COC(=O)[C@]3(O)CC | – | 0.803% [at 52.9 µM]
33 | Nc1ccc(C(=O)OCCCOC(=O)c2ccc(N)cc2)cc1 | 17.8 µM (active) | –
34 | CCCCC(=O)O[C@]1(C(=O)CO)CC[C@H]2[C@@H]3CCC4=CC(=O)CC[C@]4(C)[C@H]3[C@@H](O)C[C@@]21C | – | -17% [at 52.9 µM]
35 | C[Si](NC1CCCCC1)(NC1CCCCC1)NC1CCCCC1 | – | -14.3%
36 | ON(Cc1ccccc1)Cc1ccccc1 | 7.1 µM (active) | –
37 | CCC(C(=O)OCCN(CC)CC)c1ccccc1 (stereo not given) | – | 10.7% [at 52.9 µM]
38 | CCCCCCCCCCOS(=O)(=O)O | – | -1.44%
39 | COc1cc2c(N3CCN(C(=O)Nc4ccc(OC(C)C)cc4)CC3)ncnc2cc1OCCCN1CCCCC1 | – | -3.81% [at 52.9 µM]
40 | O=C(O)c1cccc(O)c1 | 40.2 µM (active) | –
